Shown are actives, neighbours in structure and some others; about 9.9% of the full set was active somewhere.
IL-1B inflam inh – qHTS for Inhibitors of Inflammasome Signaling: IL-1-beta AlphaLISA Primary Screen | THP-1 LPS/ATP IL-1B secretion, AlphaLISA, 16 h; stronger effect = lower value | hit rate 4.7% among 360,000 | activity change, % at 57.5 µM; in the data active means activity change below about -50%; inconclusive means mostly about -30% to -49%
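Secreted IL-1B measured by AlphaLISA bead assay after 16 h compound exposure of THP-1 cells; compounds (final up to 57.5 uM) added 1 h before LPS (250 ng/mL) and ATP (1.25 mM) stimulation; lower signal means less secretion.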
SW480 rerep – A quantitative high throughput screen for small molecules that induce DNA re-replication in SW480 colon adenocarcinoma cells | hit rate 1.8% among 340,000 | SW480 DNA re-replication, Hoechst DNA content imaging, 48 h | Potency, µM (doses to about 46.1 µM), hits mostly activators; further: nearly all actives have a fitted effect of over 55% in size
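Compounds, transferred as 23 nL by pin tool, were incubated with cells for 48 hr; DNA content per nucleus was then quantified by Hoechst staining and fluorescence plate imaging.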
MCF10A rerep – A quantitative high throughput screen for small molecules that induce DNA re-replication in MCF 10a normal breast cells | MCF 10A DNA re-replication, Hoechst nuclear intensity, 48 h | hit rate 2.9% among 350,000 | Potency, µM (top dose mostly 46.1 µM), usual class: activators; further: nearly all actives have a fitted effect of over 50% in size
KB-3-1 tox – qHTS assay for MDR1-selective chemotherapeutics: Primary screen using the parental adenocarcinoma cell KB-3-1 | KB-3-1 viability, CellTiter-Glo ATP luminescence, 72 h | Potency, µM (doses to about 46.1 µM), usual class: cytotoxic | hit rate 1.4% among 400,000 | AID 1347075, 2019; further: nearly all actives have a fitted effect of over 60% in size
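KB-3-1 parental drug-naive adenocarcinoma cells in DMEM/10% FBS, incubated 72 h at 37 C with pin-transferred compounds across a concentration series. Viability by CellTiter-Glo luminescence; concentration-response curves fitted after normalization.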
KB-V1 MDR tox – qHTS assay for MDR1-selective chemotherapeutics: Primary screen using the drug-selected MDR subline cells KB-V1 | KB-V1 MDR cells viability, CellTiter-Glo, 72 h | Potency, µM (doses to about 46.1 µM), actives largely listed as cytotoxic | hit rate 3.4% among 400,000 | AID 1347076, 2019; further: nearly all actives have a fitted effect of over 60% in size
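Cells of the MDR subline KB-V1 are plated, dosed with compound at multiple concentrations, and incubated 72 h at 37 degrees C; CellTiter-Glo is then added and luminescence read after 10 min.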
Each line names hits and unclear results; the compound was inactive in the other large screens. Unless noted, the call rests on the fitted dose curve; in most records, active means well fitted curve in the direction sought with a large enough effect; inconclusive means small, poorly fitted or top-dose-only effect, or another doubt; inactive means no such curve, though single readings can be large; an effect the other way counts as inactive or inconclusive.

CC1=C(C)SC(=C(C#N)c2nnc(N3CCOCC3)n2-c2ccccc2)S1	none
COc1c(Cl)c(=O)oc2ccc(Cl)cc12	none (no result: SW480 rerep, MCF10A rerep)
Cc1ccc2onc(CNC(=O)Nc3cc(F)ccc3F)c2c1	none (no result: IL-1B inflam inh, SW480 rerep, MCF10A rerep)
CC(C)C[C@@H](CN1CCC[C@@H]1CN1C(=S)NC[C@@H]1Cc1ccc(O)cc1)N1C[C@H](Cc2ccc(O)cc2)N(CC2CCCCC2)C1=S	IL-1B inflam inh -80, KB-3-1 tox inconclusive, KB-V1 MDR tox inconclusive (no result: SW480 rerep, MCF10A rerep)
COc1ccc(-c2cn3cc(C)ccc3n2)cc1F	SW480 rerep inconclusive, KB-V1 MDR tox inconclusive
O=S(=O)(Nc1ccc(-c2nc3cccnc3s2)cc1)c1ccc(Cl)s1	MCF10A rerep 8.2µM
CC(Oc1ccccc1)C(=O)Nc1nc(-c2ccccn2)cs1 (stereo not given)	IL-1B inflam inh -103, MCF10A rerep inconclusive, KB-3-1 tox inconclusive
Cc1c(C(=O)Nc2cccc(Oc3ccccc3)c2)sc(=O)n1Cc1ccc(F)cc1	KB-3-1 tox inconclusive, KB-V1 MDR tox inconclusive (no result: SW480 rerep, MCF10A rerep)
C=CC[C@H](CC(=O)N(CCO)Cc1ccccc1)C(=O)N[C@H](COC(=O)[C@@H](CC=C)CC(=O)OC(C)(C)C)c1ccccc1	IL-1B inflam inh -64
CC(C)Cn1c(N)c(C(=O)COC(=O)[C@@H]2CCCN2C(=O)c2cccs2)c(=O)n(C)c1=O	SW480 rerep inconclusive
CCc1ccc(OCc2ccccc2C(=O)Nc2ccc3nc(C)cc(N)c3c2)cc1	KB-3-1 tox 16µM, KB-V1 MDR tox inconclusive (no result: IL-1B inflam inh, SW480 rerep, MCF10A rerep)
CCOC(=O)N1CCC(N2CCCC(C(=O)c3ccccc3OC)C2)CC1 (stereo not given)	KB-V1 MDR tox inconclusive
COc1ccc2nc(NC(=O)c3ccc(NC(=O)C4CCCO4)cc3)sc2c1 (stereo not given)	SW480 rerep inconclusive, MCF10A rerep 20.6µM, KB-3-1 tox 7.31µM
COc1ccc(C(C(=O)NC2CCCCC2)N(C(=O)c2ccccn2)c2cccnc2)cc1 (stereo not given)	SW480 rerep inconclusive
O=C(C1CCCN(Cc2nc(-c3ccc(Cl)cc3)no2)C1)N1CCOCC1 (stereo not given)	IL-1B inflam inh -83.4, KB-3-1 tox inconclusive
Cn1c(=O)[nH]c(=O)c2c1[nH]c(=S)n2Cc1ccc(Cl)cc1	none
Fc1ccc2nc(Nc3nc4cc5c(cc4s3)OCCO5)sc2c1	MCF10A rerep 15µM, KB-3-1 tox inconclusive, KB-V1 MDR tox inconclusive
COc1ccc(Br)cc1S(=O)(=O)NCCc1cccs1	none
CCOc1c(Cl)cnn(-c2ccc(C)cc2)c1=O	none
CCCS(=O)(=O)N1CCN(Cc2ccc(OCc3ccccc3)c(OC)c2)CC1	IL-1B inflam inh -73
Brc1ccc(OCCCOc2cccc3cccnc23)cc1	none
CCCSc1nc(C)c2cc(C)cc(C)c2n1	none
Cc1ccc(C)c(SC2=NS(=O)(=O)c3ccccc32)c1	none (no result: IL-1B inflam inh, SW480 rerep, MCF10A rerep)
COc1ccc(N2C(=O)CC(NNC(=O)c3cc(C)oc3C)C2=O)cc1 (stereo not given)	MCF10A rerep 2.59µM
O=C(COc1ccc(Br)cc1)OCCN1CCCCC1	none
O=C(N/N=C/c1ccccc1)c1c(O)c2ccccc2[nH]c1=O	KB-3-1 tox 23.1µM, KB-V1 MDR tox inconclusive
C=C(C(=O)c1ccccc1)C(CC(=O)c1ccccc1)c1ccccc1 (stereo not given)	IL-1B inflam inh -95.0, SW480 rerep 18.4µM, MCF10A rerep 9.2µM, KB-3-1 tox inconclusive, KB-V1 MDR tox inconclusive
CS(=O)(=O)c1ncc(Cl)c(C(=O)Nc2ccc(OC(F)F)cc2)n1	IL-1B inflam inh -98.6, SW480 rerep 1.84µM, MCF10A rerep 5.17µM, KB-3-1 tox inconclusive, KB-V1 MDR tox inconclusive
COC(=O)c1nn(Cc2ccccc2)c(=O)c2ccccc12	KB-V1 MDR tox 16.4µM
CC(C)Oc1ccc(/C=N/NC(N)=S)cc1	SW480 rerep inconclusive, MCF10A rerep inconclusive, KB-3-1 tox inconclusive, KB-V1 MDR tox 15µM
O=C(CCS(=O)(=O)c1ccc(F)cc1)Nc1nc(-c2ccncc2)cs1	IL-1B inflam inh inconclusive, SW480 rerep inconclusive, MCF10A rerep 18.4µM
COC(=O)[C@]1(Cc2ccccc2)N[C@H](CN(C)C(=O)c2ccc(F)cc2)[C@@H]2C(=O)N(C)C(=O)[C@@H]21	SW480 rerep inconclusive
C=C(C)CSc1[nH]c(=O)cc(C)c1C#N	MCF10A rerep inconclusive
N#C/C(=C\Nc1ccc2cn[nH]c2c1)c1nc(-c2ccccc2)cs1	MCF10A rerep 16.4µM
COc1cc(/C=N/N=C2\CC3CCC2(C)C3(C)C)ccc1O (stereo not given)	MCF10A rerep inconclusive
Cc1cnc(NCCc2ccccc2)s1	none
CCN(CC)c1ccc(Nc2nc(N3CCOCC3)c3ccccc3n2)cc1	IL-1B inflam inh -110.6, SW480 rerep inconclusive, MCF10A rerep inconclusive, KB-3-1 tox 8.2µM, KB-V1 MDR tox 2.59µM
Cn1c(SCC(=O)N2CCCC2=O)nc2ccccc21	KB-V1 MDR tox inconclusive
CCOc1ccc(C(=O)C(C)OC(=O)c2nc(Cl)ccc2Cl)cc1 (stereo not given)	none
N#C/C(=C\c1c(N2CCOCC2)nc2ccccn2c1=O)C(=O)NC1CCS(=O)(=O)C1 (stereo not given)	SW480 rerep inconclusive, MCF10A rerep 5.8µM
Cc1c(C(=O)NCc2cccc(Cl)c2)sc(=O)n1Cc1ccc(C(=O)N(C)C)cc1	KB-3-1 tox inconclusive, KB-V1 MDR tox 21µM (no result: SW480 rerep, MCF10A rerep)
O=C1CCCN1c1ccc(S(=O)(=O)N2CCC(c3ccccc3)CC2)cc1	KB-V1 MDR tox 2.6µM
Cc1ccc(NC(=O)c2ccc(OC(=S)N3CCOCC3)cc2)cc1	KB-V1 MDR tox 6.5µM
CC(=O)C1=NN(c2ccc(Cl)cc2)C(c2ccc3c(c2)OCO3)N(C(C)=O)N1C (stereo not given)	none
CCc1ccc(S(=O)(=O)c2nnn3c2nc(Nc2ccc(F)cc2)c2cc(Cl)ccc23)cc1	none (no result: IL-1B inflam inh, SW480 rerep, MCF10A rerep)
CN1CCN(c2ccc(S(=O)(=O)N3CCCCC3)cc2NC(=O)c2ccc3ccccc3c2)CC1	IL-1B inflam inh -92, SW480 rerep inconclusive, MCF10A rerep 23µM, KB-3-1 tox inconclusive, KB-V1 MDR tox 10µM
COc1cc(/C=C/C(=O)OCC(=O)N2CC3(C)CC2CC(C)(C)C3)ccc1O (stereo not given)	MCF10A rerep inconclusive
O=C1CN(C(=O)c2ccc(S(=O)(=O)N3CCCCC3)cc2)C(c2ccc(F)cc2)c2cc(Br)ccc2N1 (stereo not given)	none (no result: IL-1B inflam inh, SW480 rerep, MCF10A rerep)
Cc1ccc(/C=N/Nc2cccc3cccnc23)c(O)c1	SW480 rerep inconclusive, MCF10A rerep inconclusive
C=CCNC(=O)c1ccc(C2SCC(=O)N2Cc2ccco2)cc1 (stereo not given)	none
COC(=O)C1C=CC(OC2OC(COC(C)=O)C(OC(C)=O)C(OC(C)=O)C2OC(C)=O)n2c(=O)n(-c3ccccc3)c(=O)n21 (stereo not given)	SW480 rerep inconclusive, MCF10A rerep 1.64µM, KB-3-1 tox inconclusive, KB-V1 MDR tox 5.17µM
Cc1cccc(C)c1NC(=O)c1cc(S(=O)(=O)N2CCCc3ccccc32)ccc1F	none (no result: IL-1B inflam inh, SW480 rerep, MCF10A rerep)
Cc1cc(N)c2cc(NC(=O)/C=C/c3ccccc3Cl)ccc2n1	IL-1B inflam inh -65, SW480 rerep inconclusive, MCF10A rerep inconclusive, KB-3-1 tox inconclusive
